Source: PubChem (several laboratories)
Compounds with a hit are over-represented: about 0.79% of the library has one in this group of screens.
LYP act: increases human PTPN22 phosphatase activity; Q9Y2R2; recombinant LYP, DiFMUP fluorescence; 0 = plate median, 100 = signal doubled; activation, % at 2 µM; actives 0.11% (n = 96,000);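 active = activation at 2 µM above a set limit, the mean plus 5 SD, cut at about 37% in these data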
Target sequence (Q9Y2R2 whole entry, looked up): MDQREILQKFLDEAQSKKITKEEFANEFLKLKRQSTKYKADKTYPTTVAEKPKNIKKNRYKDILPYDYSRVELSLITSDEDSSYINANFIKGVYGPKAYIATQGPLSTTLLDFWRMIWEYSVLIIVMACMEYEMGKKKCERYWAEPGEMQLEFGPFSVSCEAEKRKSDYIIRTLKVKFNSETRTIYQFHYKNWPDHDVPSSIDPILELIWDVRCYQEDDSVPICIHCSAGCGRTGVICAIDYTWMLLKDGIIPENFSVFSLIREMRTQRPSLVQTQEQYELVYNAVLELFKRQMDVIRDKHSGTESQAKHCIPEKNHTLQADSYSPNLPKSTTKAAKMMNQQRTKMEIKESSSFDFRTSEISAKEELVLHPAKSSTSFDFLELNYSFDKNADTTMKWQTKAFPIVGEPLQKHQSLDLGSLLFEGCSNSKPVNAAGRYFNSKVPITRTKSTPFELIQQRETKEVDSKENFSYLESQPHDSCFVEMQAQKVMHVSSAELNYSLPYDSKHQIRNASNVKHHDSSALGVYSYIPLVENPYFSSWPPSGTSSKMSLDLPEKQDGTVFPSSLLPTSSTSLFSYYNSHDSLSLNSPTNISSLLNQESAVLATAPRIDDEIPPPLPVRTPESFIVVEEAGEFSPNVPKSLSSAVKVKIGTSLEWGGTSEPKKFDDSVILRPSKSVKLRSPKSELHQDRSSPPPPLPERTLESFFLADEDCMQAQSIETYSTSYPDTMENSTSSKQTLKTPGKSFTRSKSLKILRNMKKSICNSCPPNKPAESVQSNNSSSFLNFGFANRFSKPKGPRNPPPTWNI
sEH act: activators of human soluble epoxide hydrolase | P34913 | purified human sEH enzymatic activity, activator screen | activation, % at 2 µM | actives 0.04% (n = 91,000) | AID 717; in the data active = activation above about 37%
BAP1 block: inhibitors of human BAP1 deubiquitinase | actives 0.48% (n = 72,000) | recombinant BAP1, Ub-AMC hydrolysis fluorescence kinetic; active compounds read low | calls only at 20 µM | Q92560;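 active = activity remaining at or below 50% of control, provided the compound also passes the data quality filters; inactive = the rest, including low values that fail the filters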;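 note: 100% = DMSO wells rate and 0% = substrate alone blank rate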
Candida biofilm: kills Candida albicans biofilms. C. albicans biofilm + clotrimazole, Alamar Blue. inhibition, % at 6 µM. actives 0.14% (n = 85,000). AID 834;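 active = inhibition above 20%; inactive = inhibition below 20%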;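 note: preformed 24 hr biofilms exposed to compound for 48 hr; 0% = biofilm without compound and 100% = blank killed by clotrimazole plus chlorhexidine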
LYP inh 2: LYP (human) phosphatase inhibition; actives 0.21% (n = 96,000); inhibition, % at 2 µM; recombinant LYP catalytic domain, DiFMUP fluorescence;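 active = inhibition at 2 µM at or above a set limit, the screen mean plus 3 SD, cut at about 24% in these data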;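 note: 0% = DMSO with enzyme and 100% = enzyme fully blocked by orthovanadate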
sEH inh: blocks human soluble epoxide hydrolase activity. inhibition, % at 2 µM. P34913. recombinant human sEH enzymatic activity assay. actives 0.34% (n = 91,000); in the data active = inhibition above about 80%
PTPN22 act conf: LYP (PTPN22) phosphatase activation confirmation; shares compounds with LYP act; Recombinant LYP, DIFMUP fluorescence; zero set by plate's median compound well; activation, % at 2 µM; 100 tested, under 10 active; AID 1031; call rule not given here
An asterisk follows results filed as active.

Screening C=CCn1c(SCC(=O)Nc2c(C)nn(Cc3ccccc3)c2C)nnc1C(O)c1ccccc1 (stereo not drawn) returned LYP act 42.8*, sEH act 5.4, BAP1 block inactive, Candida biofilm 8.2, LYP inh 2 -49.2, sEH inh -7.3 and PTPN22 act conf -0.8.
Screening CCc1ccc(CCC(=O)Nc2ccc(C(C)=O)cc2)o1 returned LYP act 4.7, sEH act -0.6, Candida biofilm 5.1, LYP inh 2 -8.4 and sEH inh 2.0.
Cc1ccccc1NC(=O)CN1C(=O)S/C(=C\c2cccn2-c2cccc(C(=O)O)c2)C1=O was read as LYP act 8.5, sEH act -7.7, LYP inh 2 -2.8 and sEH inh 10.7.
For CS(=O)(=O)c1cnc(-c2ccccc2)nc1Oc1ccc(F)cc1 the results were LYP act 41.6*, sEH act 2.3, LYP inh 2 -36.0, sEH inh -0.2 and PTPN22 act conf -8.7.
For Cc1c(-c2nc(N)nc(Nc3ccccc3)n2)oc2ccccc12 the results were LYP act 37.1*, sEH act -2.5, Candida biofilm -0.1, LYP inh 2 -36.6, sEH inh 1.1 and PTPN22 act conf -1.2.
Screening COCCCNC(=O)c1ccc(CS(=O)(=O)Cc2cccc(C)c2)o1 returned LYP act 37.4*, BAP1 block inactive, Candida biofilm 8.1, LYP inh 2 -41.0 and PTPN22 act conf 7.5.
`CCOC(=O)C1=C(CSc2nc(-c3ccccc3)ccc2C#N)OC(N)=C(C#N)C1c1ccccc1` (stereo not drawn) gave LYP act 39.3*, sEH act 3.6, Candida biofilm 1.9, LYP inh 2 -40.6, sEH inh -6.1 and PTPN22 act conf -3.0.
`c1ccc(-c2nn3c(Cn4cnc5ccccc54)nnc3s2)cc1` gave LYP act 0.5, sEH act 3.6, BAP1 block inactive, Candida biofilm 5.0, LYP inh 2 -0.9 and sEH inh -1.1.
For COC(=O)C(O)(CC(=O)Nc1ccccc1OC)C(F)(F)F (stereo not drawn) the results were LYP act 4.0, sEH act 10.3, Candida biofilm -4.2, LYP inh 2 -4.7 and sEH inh -7.0.
CCCCC(=O)NCCNC(=O)c1cc(OCC(F)(F)F)ccc1OCC(F)(F)F was read as LYP act 37.8*, sEH act 10.3, Candida biofilm 9.2, LYP inh 2 -41.4, sEH inh -8.8 and PTPN22 act conf -1.0.
c1ccc2c(c1)ncn2Cc1nnc2sc(-c3ccncc3)nn12 was read as LYP act 50.9*, sEH act 4.2, BAP1 block inactive, Candida biofilm 2.6, LYP inh 2 -55.6, sEH inh -3.0 and PTPN22 act conf 7.0.
Cc1cccc2cc(CN(Cc3ccc(F)cc3)Cc3nnnn3C3CCCC3)c(=O)[nH]c12 was read as LYP act -5.6, sEH act -5.6, BAP1 block inactive, LYP inh 2 5.3 and sEH inh 5.3.
Screening Cc1ccc([N+](=O)[O-])cc1NC(=O)CN1C(=O)c2ccccc2C1=O returned BAP1 block inactive.
Cc1cccc(CS(=O)(=O)Cc2ccc(C(=O)NCc3ccco3)o2)c1 was read as LYP act -3.4, sEH act 7.8, BAP1 block inactive, Candida biofilm 6.5, LYP inh 2 0.3 and sEH inh -8.6.
CCC(=O)NC(C)C(c1cccs1)N1CCN(c2ccccc2)CC1 (stereo not drawn) was read as LYP act 43.4*, sEH act 7.6, BAP1 block inactive, Candida biofilm -10.1, LYP inh 2 -47.5, sEH inh -6.2 and PTPN22 act conf 3.9.
For Cn1c(C(=O)N2CCC(C(=O)N3CCOCC3)CC2)cc2sccc21 the results were BAP1 block inactive and Candida biofilm -4.0.
`CCCCCOC(=O)C1C(c2ccccc2)C(C(=O)O)C1c1ccccc1` (stereo not drawn) gave Candida biofilm -0.9.
Screening CCc1ccccc1NC(=O)CC(O)(C(=O)OC)C(F)(F)F (stereo not drawn) returned LYP act 37.4*, sEH act 5.4, BAP1 block inactive, Candida biofilm 5.5, LYP inh 2 -37.3, sEH inh -2.4 and PTPN22 act conf -4.2.
`CC(C)(C)NCCCCOc1ccc(F)cc1` gave LYP act 39.5*, sEH act 6.7, BAP1 block inactive, Candida biofilm 3.6, LYP inh 2 -43.1, sEH inh -4.9 and PTPN22 act conf -1.7.
Cc1ccc(CSc2ncn[nH]2)cc1 was read as BAP1 block inactive.
`O=C(NNC1=C(C(=O)C(F)(F)F)CCC1)c1ccc(Cl)cc1` gave LYP act 45.2*, sEH act 0.6, Candida biofilm 8.1, LYP inh 2 -39.8, sEH inh -1.0 and PTPN22 act conf -0.2.
For S=c1[nH]ncn1-c1ccccn1 the results were LYP act 46.5*, sEH act 4.0, BAP1 block inactive, Candida biofilm 3.8, LYP inh 2 -49.1, sEH inh 0.3 and PTPN22 act conf -3.7.
`COCCN1C(=O)C(=O)/C(=C(/O)c2ccccc2)C1c1cccc(F)c1` (stereo not drawn) gave BAP1 block inactive.
COCCn1nnnc1C(C(C)C)N(Cc1ccccc1)Cc1cc2cc(OC)ccc2[nH]c1=O (stereo not drawn) was read as BAP1 block inactive and Candida biofilm 7.3.
Cc1cc(F)ccc1NCc1cccnc1 was read as LYP act 37.9*, sEH act 1.3, Candida biofilm 2.7, LYP inh 2 -35.6, sEH inh 0.5 and PTPN22 act conf 5.9.
Screening Cc1cc(C)n(C(=O)CNC(=O)COc2ccccc2C)n1 returned BAP1 block inactive.
Screening c1ccc(-c2nnc(SCCC3OCCCO3)o2)cc1 returned LYP act 46.8*, sEH act 14.7, LYP inh 2 -42.5, sEH inh -16.1 and PTPN22 act conf -1.5.
`O=C1CCCc2oc3ccc(NS(=O)(=O)c4ccc(Cl)c([N+](=O)[O-])c4)cc3c21` gave BAP1 block inactive.
`CCn1c2ccccc2c2cc(NC(=O)c3ccco3)ccc21` gave BAP1 block inactive and Candida biofilm 1.0.
CCC(C)OC(=O)C1C(c2ccccc2)C(C(=O)O)C1c1ccccc1 (stereo not drawn) was read as LYP act 40.3*, sEH act 28.6, Candida biofilm 5.4, LYP inh 2 -38.3, sEH inh -31.5 and PTPN22 act conf -10.2.
Screening CCOC(=O)c1[nH]c(C)c(C(=O)Nc2cc(OC)ccc2OC)c1C returned LYP act -0.4, sEH act 10.3, BAP1 block inactive, Candida biofilm 5.7, LYP inh 2 -3.9 and sEH inh -10.3.
`Cc1nc(C)c(C(=O)OCC(=O)N2CCN(c3ccccc3)CC2)s1` gave LYP act 39.7*, sEH act -6.4, BAP1 block inactive, Candida biofilm 2.1, LYP inh 2 -37.0, sEH inh 5.7 and PTPN22 act conf 3.5.
